Source: PubChem (National Center for Advancing Translational Sciences (NCATS))
EPAC2 antag – Validation qHTS for antagonist of cAMP-regulated guanine nucleotide exchange factor 4 (EPAC2). Potency, µM (doses to about 112 µM), without a hit: top-dose activity, negative = inhibition, usual class: inhibitors. EPAC2 Rap1B BODIPY-GDP exchange, fluorescence. actives 1.7% (n = 16,000). Rap guanine nucleotide exchange factor 4 (Homo sapiens), Q8WZA2;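 further: 100% = activation by cAMP agonist control; nearly all actives have a fitted effect of over 40% in size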
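Normalized against a 6.5 mM cAMP agonist control, compounds were tested on 100 nM EPAC2 exchanging Rap1B-bound BODIPY-GDP (250 nM) for 50 uM GDP. Fluorescence drop (ex 480, em 540 nm) was tracked at room temperature over 30 min at 5-min intervals.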
EPAC1 agonist – Validation qHTS for agonist of cAMP-regulated guanine nucleotide exchange factor 3 (EPAC1); Rap guanine nucleotide exchange factor 3 (Homo sapiens), O95398; EPAC1 Rap1b BODIPY-GDP exchange, fluorescence; Potency, µM, inactives show max response, positive = active, actives largely listed as activators; actives 1% (n = 16,000); AID 1645883, 2021; further: nearly all actives have a fitted effect of over 70% in size
Target sequence (O95398 whole entry, looked up): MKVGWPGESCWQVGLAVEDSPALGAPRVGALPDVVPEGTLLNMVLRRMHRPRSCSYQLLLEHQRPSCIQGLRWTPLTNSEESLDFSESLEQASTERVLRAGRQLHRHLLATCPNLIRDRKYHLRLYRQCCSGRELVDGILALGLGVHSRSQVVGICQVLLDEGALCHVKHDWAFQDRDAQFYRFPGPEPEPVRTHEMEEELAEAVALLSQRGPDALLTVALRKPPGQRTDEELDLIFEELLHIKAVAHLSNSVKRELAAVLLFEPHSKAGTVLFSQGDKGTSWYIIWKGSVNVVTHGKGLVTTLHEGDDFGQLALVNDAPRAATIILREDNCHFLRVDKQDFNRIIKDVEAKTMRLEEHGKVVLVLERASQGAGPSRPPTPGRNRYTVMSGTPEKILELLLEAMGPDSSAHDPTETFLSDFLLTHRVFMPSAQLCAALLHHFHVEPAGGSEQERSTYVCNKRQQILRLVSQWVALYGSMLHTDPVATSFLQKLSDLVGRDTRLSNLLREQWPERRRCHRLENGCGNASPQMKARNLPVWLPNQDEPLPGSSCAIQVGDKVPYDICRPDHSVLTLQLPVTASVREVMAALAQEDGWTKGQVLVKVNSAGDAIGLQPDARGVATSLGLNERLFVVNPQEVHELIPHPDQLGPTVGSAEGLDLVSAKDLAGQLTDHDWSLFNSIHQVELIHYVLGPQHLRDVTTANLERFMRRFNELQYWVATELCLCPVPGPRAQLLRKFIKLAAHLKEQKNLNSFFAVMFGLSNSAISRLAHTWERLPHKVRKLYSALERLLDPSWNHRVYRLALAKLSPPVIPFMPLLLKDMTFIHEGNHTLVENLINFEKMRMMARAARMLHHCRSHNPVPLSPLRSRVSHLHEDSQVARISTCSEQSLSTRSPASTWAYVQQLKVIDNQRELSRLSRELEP
The depositor's hits bear a star; ? = inconclusive; [ ] = remark or other dose. Most compounds without a hit are left out; they make up all but 3.1% or so of the library. The call rests on the fitted dose curve; in most records, active means well fitted curve in the direction sought with a large enough effect; inconclusive means small, poorly fitted or top-dose-only effect, or another doubt; inactive means no such curve, though single readings can be large; an effect the other way counts as inactive or inconclusive. Unless noted, on the % scale 0 is the no-effect control and ±100 the full control effect; potency means the concentration at half of the fitted maximal effect.

SMILES | EPAC2 antag | EPAC1 agonist
O=C1c2ccccc2-c2cccc3cccc1c23 | 3% | 112µM*
CCN1C[C@]2(COC)[C@H](O)C[C@H](OC)[C@@]34[C@@H]5C[C@@]6(O)[C@H](OC(=O)c7ccccc7)[C@@H]5[C@@](OC(C)=O)([C@@H]([C@H](OC)[C@H]23)[C@@H]14)[C@@H](O)[C@@H]6OC | 7% | -28%
C[C@]12C=CC(=O)C=C1CC[C@@H]1[C@@H]2CC[C@]2(C)OC(=O)CC[C@@H]12 | -5% | -17%
CC[C@H](C)[C@H]1O[C@]2(C=C[C@@H]1C)C[C@@H]1C[C@@H](C/C=C(\C)[C@@H](O[C@H]3C[C@H](OC)[C@@H](O[C@H]4C[C@H](OC)[C@@H](O)[C@H](C)O4)[C@H](C)O3)[C@@H](C)/C=C/C=C3\CO[C@@H]4[C@H](O)C(C)=C[C@@H](C(=O)O1)[C@]34O)O2 | ? | -42%
[H+].[H+].[Hg+2].[O-]B([O-])[O-].[c-]1ccccc1 | 4% | -7%
CCNC1(c2cccs2)CCCCC1=O (stereo unspecified) | -15%[56.6 µM] | 9%
